56 molecules from the antibiotic and cytotoxicity screens of Wong et al. (2023) can be followed below.

Out of some 39,000 compounds screened, about 1,500 (3.8%) were called active. Only a selection was taken, and actives are over-represented in it overall.

The experiment relates to HSkMC (human skeletal muscle cells). Description: cytotoxicity call (relative viability < 0.9). To be noted: 10 µM.
`CS(C)(=O)=O`: the cytotoxicity call is “inactive”.
With `CON=C(C(=O)NC1C(=O)N2C(C(=O)OCOC(=O)C(C)(C)C)=C(C=Cc3scnc3C)CSC12)c1csc(N)n1` (stereo unspecified) the entry was “inactive”.
The same measure for `COCCNC(=O)NC(=O)COC(=O)c1cccn1C`: “inactive”; for `CCNC(=O)C[C@@H]1C=C[C@H](NC(=O)C2CCOCC2)[C@H](CO)O1`: “inactive”.
Turning to `Cc1ccc(S[C@]2(C(=O)NCCN3CCOCC3)CC(=O)N(Cc3ccccc3Cl)[C@@H]2c2ccc(CO)cc2I)cc1`, the cytotoxicity call was “inactive”.
With `C[C@@H]1CN([C@H](C)CO)C(=O)c2cccc(NC(=O)Nc3ccc(C(F)(F)F)cc3)c2O[C@H]1CN(C)Cc1ccc2c(c1)OCO2` the entry was “inactive”; with `O=C1c2ccccc2C(=O)c2c1ccc(O)c2O`, “inactive”.
The same measure for `COc1ccc(S(=O)(=O)N(C)C[C@H]2OCc3cnnn3CCCC(=O)N([C@H](C)CO)C[C@@H]2C)cc1`: “inactive”.
In the case of `CCOC(=O)c1c(CNCCN(CC)CC)n(-c2ccccc2)c2cc(Br)c(OC)cc12`, the cytotoxicity call is “inactive”.
The same measure for `C[C@@H]1CN([C@@H](C)CO)C(=O)Cc2cc(NS(=O)(=O)c3ccc(Cl)cc3)ccc2O[C@@H]1CN(C)Cc1ccc(C(F)(F)F)cc1`: “active”.
Consider `C[C@@H]1CN([C@H](C)CO)C(=O)c2cccc(NC(=O)c3ccc(-c4nccs4)cc3)c2O[C@H]1CN(C)Cc1ccc(C(F)(F)F)cc1`, for which the cytotoxicity call was “active”.
With `Cc1ccc(S(=O)(=O)N(C)C[C@@H]2Oc3cc(C#Cc4ccncc4)ccc3S(=O)(=O)N([C@@H](C)CO)C[C@@H]2C)cc1` the entry was “inactive”; with `C[C@@H]1CN([C@@H](C)CO)C(=O)Cc2cc(NS(=O)(=O)c3cn(C)cn3)ccc2O[C@@H]1CN(C)C(=O)Nc1ccc(F)cc1`, “inactive”.
With `O=C(CCCCn1c(=O)[nH]c2ccccc2c1=O)N1CCN(c2ncccn2)CC1` the entry was “inactive”; with `O=C(C[C@@H]1C[C@H]2c3cc(NC(=O)Nc4ccc(C(F)(F)F)cc4)ccc3O[C@H]2[C@H](CO)O1)NCc1ccc(Cl)cc1`, “active”; with `C[C@H](CO)N1C[C@H](C)[C@H](CN(C)S(=O)(=O)c2ccccc2)Oc2ccc(NS(=O)(=O)c3cn(C)cn3)cc2C1=O`, “inactive”.
With `COc1ccc(NC(=O)Nc2ccc3c(c2)CC(=O)N([C@H](C)CO)C[C@@H](C)[C@H](CN(C)Cc2ccc(Oc4ccccc4)cc2)O3)cc1` the entry was “inactive”; with `COc1ccccc1-c1cccc(-c2nc(C(=O)NCc3ccncc3)cc3c2[C@H](CCO)N([S@@](=O)C(C)(C)C)C3)c1`, “active”; with `COc1ccc(NC(=O)Nc2ccc3c(c2)C(=O)N([C@H](C)CO)C[C@H](C)[C@@H](CN(C)Cc2ccc(-c4ccccc4)cc2)O3)cc1`, “inactive”.
For the molecule `C[C@H]1CN([C@@H](C)CO)S(=O)(=O)c2ccc(C#Cc3ccncc3)cc2O[C@@H]1CN(C)C(=O)C1CCCCC1`, the cytotoxicity call was “inactive”.
The same measure for `C[C@H](CO)N1C[C@H](C)[C@H](CN(C)Cc2cccc(C(F)(F)F)c2)OCc2ccccc2-c2ccccc2C1=O`: “inactive”.
Regarding `C[C@H]1CN([C@@H](C)CO)C(=O)c2cc(NC(=O)Nc3ccc(C(F)(F)F)cc3)ccc2O[C@H]1CN(C)C(=O)Nc1ccc(F)cc1`, the cytotoxicity call is “inactive”.
As to `Cc1noc(C)c1NC(=O)N(C)C[C@@H]1OCCCC[C@H](C)Oc2ccc(NS(=O)(=O)c3ccccc3)cc2C(=O)N([C@@H](C)CO)C[C@@H]1C`, the cytotoxicity call is “inactive”.
On to `CO[C@H]1CN(C)C(=O)c2ccc(NS(=O)(=O)c3cn(C)cn3)cc2OC[C@@H](C)N(CC2CC2)C[C@@H]1C`, for which the cytotoxicity call was “inactive”.
On to `C[C@@H]1CN([C@@H](C)CO)C(=O)c2cccc(NC(=O)Nc3cccc4ccccc34)c2O[C@H]1CN(C)C(=O)Nc1ccccc1`, for which the cytotoxicity call was “active”.
As to `CCN(CC)S(=O)(=O)c1nnc[nH]1`, the cytotoxicity call was “inactive”.
The same measure for `CO/N=[N+](\[O-])NC(C)C`: “inactive”; for `C[C@@H]1CN([C@@H](C)CO)C(=O)Cc2cc(NC(=O)Nc3ccc(C(F)(F)F)cc3)ccc2O[C@H]1CN(C)C(=O)Nc1ccc(C(F)(F)F)cc1`: “inactive”; for `COC(=O)[C@H](Cc1ccccc1)NC(=O)[C@@H](N)CC(=O)O`: “inactive”.
Consider `C[C@@H]1CN([C@@H](C)CO)C(=O)c2cccc(NC(=O)Nc3ccc(C(F)(F)F)cc3)c2O[C@@H]1CN(C)Cc1ccc2c(c1)OCO2`, for which the cytotoxicity call was “inactive”.
With `CC1OC(OC2C(O)CC(OC3C(O)CC(OC4CCC5(C)C(CCC6C5CCC5(C)C(C7=CC(=O)OC7)CCC65O)C4)OC3C)OC2C)CC(O)C1O` (stereo unspecified) the entry was “active”; with `C[C@@H]1CN([C@H](C)CO)C(=O)Cc2cc(NC(=O)Nc3cccc4ccccc34)ccc2O[C@@H]1CN(C)Cc1ccncc1`, “inactive”; with `C[C@H]1CCCCO[C@H](CN(C)Cc2ccc(Cl)c(Cl)c2)[C@@H](C)CN([C@@H](C)CO)C(=O)c2cc(NC(=O)CCC(F)(F)F)ccc2O1`, “inactive”.
The same measure for `COc1ccc(C(=O)CC(=O)c2ccc(C(C)(C)C)cc2)cc1`: “active”.
With `C[C@@H]1CCCCO[C@@H](CN(C)C(=O)Nc2cccc3ccccc23)[C@@H](C)CN([C@H](C)CO)C(=O)c2cc(NC(=O)C3CCCCC3)ccc2O1` the entry was “active”; with `CO[C@@H]1CN(C)C(=O)c2ccc(NC(=O)NC(C)C)cc2OC[C@@H](C)N(Cc2ccc(-c3ccccn3)cc2)C[C@@H]1C`, “inactive”; with `C[C@@H]1CN([C@H](C)CO)C(=O)Cc2cc(NC(=O)Nc3ccc(F)cc3)ccc2O[C@H]1CN(C)CC1CCCCC1`, “inactive”.
In the case of `CC(C)NC(=O)Nc1ccc2c(c1)CC(=O)N([C@@H](C)CO)C[C@@H](C)[C@@H](CN(C)C(=O)NC1CCCCC1)O2`, the cytotoxicity call was “inactive”.
Take `C[C@@H]1CN([C@H](C)CO)S(=O)(=O)c2ccc(C#Cc3ccccc3)cc2O[C@@H]1CN(C)S(C)(=O)=O`: the cytotoxicity call is “inactive”.
The same measure for `Cc1noc(C)c1NC(=O)Nc1ccc2c(c1)C(=O)N([C@@H](C)CO)C[C@H](C)[C@@H](CN(C)C(=O)Nc1cccc3ccccc13)OCCCC[C@@H](C)O2`: “inactive”; for `C[C@@H]1CN([C@H](C)CO)C(=O)c2cc(NC(=O)Nc3ccc(C(F)(F)F)cc3)ccc2O[C@H]1CN(C)CC1CCCCC1`: “inactive”.
Turning to `OCc1ccccc1-n1cncn1`, the cytotoxicity call was “inactive”.
The same measure for `COc1ccc(NC(=O)N(C)C[C@H]2OCc3cnnn3CCCC(=O)N([C@H](C)CO)C[C@@H]2C)c(OC)c1`: “inactive”; for `COc1ccc(NC(=O)N(C)C[C@@H]2OCCCC[C@H](C)Oc3ccc(NC(=O)Nc4ccc(F)cc4)cc3C(=O)N([C@H](C)CO)C[C@@H]2C)cc1`: “inactive”; for `COCC(=O)N1C[C@@H](C)[C@H](OC)CN(C)C(=O)c2cc(NC(=O)c3ccc(OC)cc3)ccc2OC[C@H]1C`: “inactive”.
With `CCCCC1C(=O)N(c2ccccc2)N(c2ccc(O)cc2)C1=O` (stereo unspecified) the entry was “inactive”.
The same measure for `C[C@H](CO)N1C[C@H](C)[C@H](CN(C)C(=O)Nc2ccccc2)Oc2ccc(NC(=O)Nc3ccc(C(F)(F)F)cc3)cc2CC1=O`: “inactive”; for `Cc1cc(O)c(C(C)C)cc1Cl`: “inactive”.
Regarding `Cc1ccc(S(=O)(=O)Nc2ccc3c(c2)C(=O)N([C@@H](C)CO)C[C@H](C)[C@H](CN(C)Cc2ccc(C(F)(F)F)cc2)OCCCC[C@H](C)O3)cc1`, the cytotoxicity call was “inactive”.
Take `C[C@H](CO)N1C[C@H](C)[C@H](CN(C)S(=O)(=O)c2ccc(Cl)cc2)Oc2ccc(NC(=O)CCN3CCOCC3)cc2CC1=O`: the cytotoxicity call is “inactive”.
With `C[C@H](CO)N1C[C@H](C)[C@H](CN(C)Cc2ccc(Cl)c(Cl)c2)OCCCC[C@H](C)Oc2ccc(NC(=O)Nc3ccc(C(F)(F)F)cc3)cc2C1=O` the entry was “inactive”.
The same measure for `COCCNC(=O)C[C@@H]1CC[C@H]2[C@@H](COc3ccc(NC(=O)Nc4cccc(F)c4)cc3C(=O)N2C)O1`: “inactive”; for `COc1ccc2c3c([nH]c2c1)[C@H](CO)N(C[C@]13CCN(CC1)C(=O)c1cnccn1)C(=O)c1cnccn1`: “inactive”.
`C[C@H](CO)N1C[C@H](C)[C@@H](CN(C)Cc2ccc(Cl)c(Cl)c2)Oc2c(NC(=O)Nc3cccc4ccccc34)cccc2C1=O`: the cytotoxicity call was “active”.
Take `C[C@@H]1CN([C@@H](C)CO)C(=O)c2c(c3ccccc3n2C)-c2ccccc2CO[C@@H]1CN(C)Cc1ccc(C(F)(F)F)cc1`: the cytotoxicity call was “inactive”.
Take `C=CCC[C@@H](Cc1ccc(F)cc1)C(=O)O[C@H](CNC(=O)[C@@H](CC=C)CC(=O)N[C@@H](CO)Cc1ccccc1)c1ccccc1`: the cytotoxicity call was “inactive”.
